Substitutions are numbered along the chain they refer to. Whole data set: some 24,000 sequences, median “enrichment r” near 0.99, cut for the highest 2% near 3.7. The sample as a whole holds a higher share of the highest values than the screen did.
T1: UNK ZnF1-3 (human, UniProt Q9C0B0 31-174)
T1 sequence: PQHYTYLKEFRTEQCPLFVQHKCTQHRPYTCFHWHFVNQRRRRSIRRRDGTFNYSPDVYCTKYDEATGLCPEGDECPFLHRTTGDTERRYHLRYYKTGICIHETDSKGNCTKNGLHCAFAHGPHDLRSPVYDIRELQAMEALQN

B1: chr5:31803264:31803265:+_ENSMUSG00000064037_ENSMUST00000076949|mus_mus|FALSE|FALSE (ssRNA)
RNA: GGGAGUUCUACAGUCCGACGAUCUGGAAAUGAGGAAGCCAGGGCCUCAGUGAUGAUUGUCCCUGAAGCUGACCAGGUAAAUACUUCAAUCUGUCCAGGUGUGUCAAUCAAGACAUAUCUGAAUGUGUUCUGGGCCUUCUCAAUCAACAGAGGAUUGAGCAUCA
B2: 64960267_64960387_5255_CDS_ENSG00000171988_ENST00000542921|human|control|control (ssRNA)
RNA: GGGAGUUCUACAGUCCGACGAUCUGAGUGAGCUGGUUCUUCUCCUUUUUUACUGCGAAUAAGUCUACAUUCUCGACACUUUUGUAAAUUAGGCCCUAUCUCACAGCAGGAGUCAUCCUGUAAAAAGGAUUCCCCAGUUUGCUUCAACAGAGGAUUGAGCAUCA
B3: chr4:76721835:76721836:+_ENSG00000138768_ENST00000264904|hu_mus|hu_hu_hu_mus_True|98_108 (ssRNA)
RNA: GGGAGUUCUACAGUCCGACGAUCGUUGGCUGGGGUUUCUGAGAUGCCUCUGGAAUAUAACUCAUGUUUGCUAAUAAAUCCUAGUUUCUCUAUGAAAUUCUCUUUGCCAAUCCUCUUCUCUAUUAGUUGCUUUAGUUUCUCUUUCAACAGAGGAUUGAGCAUCA
B4: chr1:241675328:241675329:-_ENSG00000091483_ENST00000366560|hu_hu|FALSE|FALSE (ssRNA)
RNA: GGGAGUUCUACAGUCCGACGAUCGCUUUUAUUAACAUGAUCGUUGGGAUGCACAGGUAUCUUGCUGCCAAGUUCACCUCCUAACAUUUCAAUUGCUCUAUUGCUAAUGACUUCAUUUACAUUCAUAUUUGUCUGAGUUCCUGACAACAGAGGAUUGAGCAUCA
B5: 21460886_21461006_6735_CDS_ENSMUSG00000042453_ENSMUST00000161356|mouse|control|control (ssRNA)
RNA: GGGAGUUCUACAGUCCGACGAUCAGGAUUUUUGGUGCUUAUUUUACAGGUUGGCCCAGAGUAGCCCGGGUCACAUAUACACUUGGUUCCAUUGAUGCAGCUCCCGUGCCCAUAGCACAUCUCUUCACACUGGGGACCAAUGUACAACAGAGGAUUGAGCAUCA
B6: chr10:121586544:121586545:+_ENSG00000198825_ENST00000369080|hu_mus|motif|central (ssRNA)
RNA: GGGAGUUCUACAGUCCGACGAUCCGACUGCCUAAUCGAGGUGCUGACACAAUAAUCCCACAGCUUGGGAGAAUGUAAUCGGUUGGCCCUACGCUCUCUAAAGAAUUGGCUAGCUGCUUGUCUUCCUCCGACUUAGAAUUUGUACAACAGAGGAUUGAGCAUCA
B7: chr2:153237265:153237266:-_ENSMUSG00000061411_ENSMUST00000109784|mus_mus|mus_mus_mus_hu_False|78_108 (ssRNA)
RNA: GGGAGUUCUACAGUCCGACGAUCAAAAAAAAGAAAAAAAAAGUGUCCUUGUGCCCAAAGUCUCAGAUGCUUGGAGUGUGGCUAGAAACAGCUCUUUUGGAUCCCACCUCUUUCAAAAACAAAAUGUACCAACUGGUGAGGCAGCAACAGAGGAUUGAGCAUCA
B8: chr2:153237265:153237266:-_ENSMUSG00000061411_ENSMUST00000109784|mus_mus|mus_mus_mus_hu_False|28_78 (ssRNA)
RNA: B7 RNA with G32A, A115G
B9: chr2:153237265:153237266:-_ENSMUSG00000061411_ENSMUST00000109784|mus_mus|mus_mus_mus_hu_False|78_78 (ssRNA)
RNA: B7 RNA with G32A
B10: 112580157_112582736_3545_CDS_ENSG00000153107_ENST00000341068|human|control|control (ssRNA)
RNA: GGGAGUUCUACAGUCCGACGAUCCAAAUCUCUUAAAGUGAAUCCUACAUUAGUCAUCCAGACAACCAAUCUUUCAGCUAGACUAGAAACAGAUGUAGAAUGCCUGAAACUAAACCUGUUUUCCUCUUGUUCUACUUGCAACUUCAACAGAGGAUUGAGCAUCA
B11: chr2:153237265:153237266:-_ENSMUSG00000061411_ENSMUST00000109784|mus_mus|mus_mus_mus_hu_False|78_98 (ssRNA)
RNA: B7 RNA with G32A, A37G
B12: chr2:153237265:153237266:-_ENSMUSG00000061411_ENSMUST00000109784|mus_mus|mus_mus_mus_hu_False|58_78 (ssRNA)
RNA: B7 RNA with G32A, U78C, G79A
B13: chr2:153237265:153237266:-_ENSMUSG00000061411_ENSMUST00000109784|mus_mus|FALSE|FALSE (ssRNA)
RNA: GGGAGUUCUACAGUCCGACGAUCAAAAAAAAGAAAAGAAAAGUGUCCUUGUGCCCAAAGUCUCAGAUGCUUGGAGUGCAGCUAGAAACAGCUCUUUUGGAUCCCACCUCUUUCAGAAAACAGUGUACCAACUGGUGAGGCAGGCAACAGAGGAUUGAGCAUCA
B14: 61074685_61077595_487_3pUTR_ENSG00000119541_ENST00000238497|human|control|control (ssRNA)
RNA: GGGAGUUCUACAGUCCGACGAUCUCUUUUUUUCAGGAUCAUCAGAUUCUCCUUCCCCAUCACUGUCAUUCCCCUUCUCAUCUGCUGGACUCGGCUGUCCUUCUUUCACUGGCUUCUGUGCUUUUUUCUCUUUAUUUUUCAGGUCAACAGAGGAUUGAGCAUCA

Target: T1, UNK ZnF1-3
Assay: nsRBNS (natural sequence RNA bind-n-seq); RBNS binding buffer (assumed for nsRBNS): 25 mM Tris pH 7.5, 150 mM KCl, 3 mM MgCl2, 0.01% Triton X-100, 500 ug/ml BSA, 20 U/ml SUPERase-In, 4 C; UNK is unkempt and MSI1 is Musashi-1; names of the RNAs are library labels; protein concentration not given here; high values mean tight binding

In order of rising binding signal:
1. B14  0.231 enrichment R
2. B3  0.409 enrichment R
3. B5  0.458 enrichment R
4. B4  0.465 enrichment R
5. B1  0.591 enrichment R
6. B2  0.8 enrichment R
7. B10  0.842 enrichment R
8. B6  1.12 enrichment R
9. B13  1.55 enrichment R
10. B7  3.65 enrichment R
11. B8  4.56 enrichment R
12. B11  4.81 enrichment R
13. B9  5.71 enrichment R
14. B12  6.45 enrichment R

Reference: PMC12136788
